Holding throughout (assay): DAPPL (digital affinity profiling via proximity ligation, sequencing); 10 mM Tris-HCl pH 7.5, 50 mM NaCl, 1 mM DTT, 4% glycerol, room temperature, 30 min; GST-TFs on glutathione beads, 16-mer random dsDNA library, 0.1% formaldehyde crosslink after washing; high values mean tight binding
Experiment [1] concerns the target T1, FLI1 (Homo sapiens, UniProt Q01543 1-452).
T1 sequence: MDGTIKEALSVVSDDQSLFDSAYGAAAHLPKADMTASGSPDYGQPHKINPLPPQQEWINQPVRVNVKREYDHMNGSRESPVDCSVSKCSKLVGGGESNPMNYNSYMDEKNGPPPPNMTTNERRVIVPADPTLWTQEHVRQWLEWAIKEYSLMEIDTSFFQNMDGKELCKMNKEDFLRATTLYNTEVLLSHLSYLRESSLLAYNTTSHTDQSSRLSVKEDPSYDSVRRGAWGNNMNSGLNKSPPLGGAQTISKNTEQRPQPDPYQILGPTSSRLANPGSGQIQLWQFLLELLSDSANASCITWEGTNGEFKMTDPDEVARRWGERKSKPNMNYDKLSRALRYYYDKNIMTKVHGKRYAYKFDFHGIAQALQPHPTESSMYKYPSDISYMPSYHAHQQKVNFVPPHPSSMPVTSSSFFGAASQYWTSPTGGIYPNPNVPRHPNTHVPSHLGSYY
To be noted: protein: recombinant; tags: N-terminal GST; dsDNA, one strand shown. A digest of the protocol:
(§1)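 Pools were built from human transcription factors expressed in yeast as GST fusions, captured on glutathione beads and DNA-barcoded, along with a tag-only sample. Incubation with 200 nmole of a 16-mer random double-stranded DNA library lasted 30 min at room temperature in Tris/NaCl/DTT/glycerol buffer, and was followed by washing, 0.1% formaldehyde crosslinking, proximity ligation, PCR amplification and Illumina NextSeq500 sequencing. Binding signal is the quotient of each hexamer's read frequency for a factor and its frequency for the tag-only sample.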

Experiment [2] has as its target T2, ELK1 (Homo sapiens, UniProt P19419 1-428).
T2 sequence: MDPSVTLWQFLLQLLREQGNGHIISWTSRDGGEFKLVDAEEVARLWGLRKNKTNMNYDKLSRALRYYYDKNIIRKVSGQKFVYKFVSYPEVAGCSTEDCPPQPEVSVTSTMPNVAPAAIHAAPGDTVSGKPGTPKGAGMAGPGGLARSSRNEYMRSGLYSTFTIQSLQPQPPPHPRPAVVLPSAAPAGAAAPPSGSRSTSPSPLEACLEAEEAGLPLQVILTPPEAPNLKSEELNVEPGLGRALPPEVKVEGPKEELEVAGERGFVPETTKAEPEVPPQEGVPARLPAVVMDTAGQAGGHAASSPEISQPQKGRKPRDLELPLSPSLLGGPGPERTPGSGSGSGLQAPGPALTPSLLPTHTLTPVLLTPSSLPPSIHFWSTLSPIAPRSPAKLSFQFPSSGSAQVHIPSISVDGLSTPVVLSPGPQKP
As to conditions: protein: recombinant; tags: N-terminal GST; dsDNA, one strand shown. Put shortly: as §1

The target of experiment [3] is T3, GABPA (Homo sapiens, UniProt Q06546 1-454).
T3 sequence: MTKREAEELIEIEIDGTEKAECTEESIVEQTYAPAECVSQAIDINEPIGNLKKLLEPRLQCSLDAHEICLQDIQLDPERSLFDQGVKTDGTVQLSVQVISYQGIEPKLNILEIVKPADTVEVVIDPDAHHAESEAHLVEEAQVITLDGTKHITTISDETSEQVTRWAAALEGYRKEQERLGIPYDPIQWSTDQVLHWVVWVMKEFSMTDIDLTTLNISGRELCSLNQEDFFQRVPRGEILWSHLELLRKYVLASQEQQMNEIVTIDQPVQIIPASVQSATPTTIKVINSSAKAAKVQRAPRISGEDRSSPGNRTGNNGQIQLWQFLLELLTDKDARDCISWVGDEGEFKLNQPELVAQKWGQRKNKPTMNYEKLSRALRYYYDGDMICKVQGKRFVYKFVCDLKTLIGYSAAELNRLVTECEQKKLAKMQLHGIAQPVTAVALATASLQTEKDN
To be noted: protein: recombinant; tags: N-terminal GST; dsDNA, one strand shown. A digest of the protocol: as §1

The target of experiment [4] is T4, ERG (Homo sapiens, UniProt P11308 1-479).
T4 sequence: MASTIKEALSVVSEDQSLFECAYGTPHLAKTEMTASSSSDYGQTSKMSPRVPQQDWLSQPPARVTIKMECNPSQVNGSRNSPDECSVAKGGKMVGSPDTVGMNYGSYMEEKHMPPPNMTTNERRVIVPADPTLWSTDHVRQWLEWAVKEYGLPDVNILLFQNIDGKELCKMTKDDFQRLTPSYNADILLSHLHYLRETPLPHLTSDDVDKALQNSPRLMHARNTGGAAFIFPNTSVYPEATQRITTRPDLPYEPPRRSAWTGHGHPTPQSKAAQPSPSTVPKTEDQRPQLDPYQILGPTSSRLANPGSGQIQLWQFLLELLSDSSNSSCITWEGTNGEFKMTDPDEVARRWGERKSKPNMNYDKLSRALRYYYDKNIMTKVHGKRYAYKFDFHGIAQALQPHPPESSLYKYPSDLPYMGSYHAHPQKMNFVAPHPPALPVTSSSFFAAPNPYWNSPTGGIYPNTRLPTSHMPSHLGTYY
To be noted: protein: recombinant; tags: N-terminal GST; dsDNA, one strand shown. Put shortly: as §1

Experiment [5] deals with ELF1 (Homo sapiens, UniProt P32519 1-619). As to conditions: protein: recombinant; tags: N-terminal GST; dsDNA, one strand shown. A digest of the protocol:
as §1

Experiment [6] deals with T5, EHF (Homo sapiens, UniProt Q9NZC4 1-300).
T5 sequence: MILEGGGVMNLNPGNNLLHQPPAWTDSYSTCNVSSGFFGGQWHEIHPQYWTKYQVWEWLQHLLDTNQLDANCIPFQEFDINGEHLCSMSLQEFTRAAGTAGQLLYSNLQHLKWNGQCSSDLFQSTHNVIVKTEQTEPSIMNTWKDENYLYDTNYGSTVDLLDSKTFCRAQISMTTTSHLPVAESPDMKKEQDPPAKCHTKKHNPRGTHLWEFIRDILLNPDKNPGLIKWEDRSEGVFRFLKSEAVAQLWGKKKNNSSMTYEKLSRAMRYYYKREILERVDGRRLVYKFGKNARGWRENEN
To be noted: protein: recombinant; tags: N-terminal GST; dsDNA, one strand shown. A digest of the protocol: as §1

Experiment [7] deals with SPI1 (Homo sapiens, UniProt P17947 1-270). As to conditions: protein: recombinant; tags: N-terminal GST; dsDNA, one strand shown. Put shortly:
as §1

In experiment [8] the target is SPIB (Homo sapiens, UniProt Q01892 1-262). As to conditions: protein: recombinant; tags: N-terminal GST; dsDNA, one strand shown. Put shortly: as §1
SPIB, sequence (Q01892 whole entry): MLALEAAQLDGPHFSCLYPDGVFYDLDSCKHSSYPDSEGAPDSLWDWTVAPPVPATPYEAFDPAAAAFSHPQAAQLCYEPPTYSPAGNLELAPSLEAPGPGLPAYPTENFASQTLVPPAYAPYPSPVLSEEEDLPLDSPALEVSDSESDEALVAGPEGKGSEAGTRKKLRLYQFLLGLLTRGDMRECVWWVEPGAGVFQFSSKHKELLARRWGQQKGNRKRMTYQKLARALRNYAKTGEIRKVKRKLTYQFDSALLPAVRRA
For experiment [9], the target named is T6, ELK3 (Homo sapiens, UniProt P41970 1-407).
T6 sequence: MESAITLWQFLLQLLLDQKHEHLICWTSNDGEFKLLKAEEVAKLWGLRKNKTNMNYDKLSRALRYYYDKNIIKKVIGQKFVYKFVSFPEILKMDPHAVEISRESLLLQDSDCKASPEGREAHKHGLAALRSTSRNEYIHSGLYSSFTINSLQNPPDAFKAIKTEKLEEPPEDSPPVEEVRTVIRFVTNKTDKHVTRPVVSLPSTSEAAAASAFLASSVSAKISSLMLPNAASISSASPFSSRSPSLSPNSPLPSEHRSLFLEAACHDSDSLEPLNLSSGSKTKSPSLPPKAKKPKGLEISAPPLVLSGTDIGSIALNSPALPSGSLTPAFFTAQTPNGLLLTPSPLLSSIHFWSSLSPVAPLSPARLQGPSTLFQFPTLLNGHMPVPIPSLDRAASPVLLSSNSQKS
As to conditions: protein: recombinant; tags: N-terminal GST; dsDNA, one strand shown. Put shortly: as §1

The target in experiment [10] is T7, FEV (Homo sapiens, UniProt Q99581 1-238).
T7 sequence: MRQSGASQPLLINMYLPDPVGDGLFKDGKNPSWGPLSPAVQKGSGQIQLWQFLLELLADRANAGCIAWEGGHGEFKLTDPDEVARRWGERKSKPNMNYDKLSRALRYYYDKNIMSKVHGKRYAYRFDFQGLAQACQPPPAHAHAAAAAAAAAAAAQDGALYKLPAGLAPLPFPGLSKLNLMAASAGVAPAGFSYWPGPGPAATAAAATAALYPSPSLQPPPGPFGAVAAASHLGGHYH
As to conditions: protein: recombinant; tags: N-terminal GST; dsDNA, one strand shown. A digest of the protocol: as §1

In experiment [11] the target is ETV5 (Homo sapiens, UniProt P41161 1-510). To be noted: protein: recombinant; tags: N-terminal GST; dsDNA, one strand shown. Put shortly: as §1
ETV5, sequence (P41161 whole entry): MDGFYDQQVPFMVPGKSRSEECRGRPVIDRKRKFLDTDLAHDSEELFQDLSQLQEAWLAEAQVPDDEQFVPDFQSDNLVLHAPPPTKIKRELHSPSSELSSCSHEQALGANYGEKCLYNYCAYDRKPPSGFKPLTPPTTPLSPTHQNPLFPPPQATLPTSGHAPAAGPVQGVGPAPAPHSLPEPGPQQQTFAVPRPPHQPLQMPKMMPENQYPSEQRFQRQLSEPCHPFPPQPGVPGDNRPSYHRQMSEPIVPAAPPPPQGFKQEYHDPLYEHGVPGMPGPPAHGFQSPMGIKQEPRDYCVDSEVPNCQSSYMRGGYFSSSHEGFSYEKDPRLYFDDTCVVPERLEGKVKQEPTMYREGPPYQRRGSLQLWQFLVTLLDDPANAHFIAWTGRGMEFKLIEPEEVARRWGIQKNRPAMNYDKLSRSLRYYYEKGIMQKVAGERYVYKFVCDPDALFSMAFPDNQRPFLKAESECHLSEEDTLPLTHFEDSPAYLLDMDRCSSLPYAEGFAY
Experiment [12] addresses HSF1 (Homo sapiens, UniProt Q00613 1-529). As to conditions: protein: recombinant; tags: N-terminal GST; chain copies: 3; dsDNA, one strand shown. Put shortly: as §1
The target of experiment [13] is T8, SPIC (Homo sapiens, UniProt Q8N5J4 1-248).
T8 sequence: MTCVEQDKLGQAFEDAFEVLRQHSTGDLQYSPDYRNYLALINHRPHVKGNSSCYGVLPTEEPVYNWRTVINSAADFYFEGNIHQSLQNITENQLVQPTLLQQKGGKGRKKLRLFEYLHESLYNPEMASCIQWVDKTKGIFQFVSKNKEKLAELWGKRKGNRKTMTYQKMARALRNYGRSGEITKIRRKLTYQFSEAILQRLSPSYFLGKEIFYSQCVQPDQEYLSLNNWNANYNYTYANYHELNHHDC
As to conditions: protein: recombinant; tags: N-terminal GST; dsDNA, one strand shown. A digest of the protocol:
as §1

Experiment [14] deals with ELF4 (Homo sapiens, UniProt Q99607 1-663). To be noted: protein: recombinant; tags: N-terminal GST; dsDNA, one strand shown. A digest of the protocol: as §1
ELF4, sequence (Q99607 whole entry): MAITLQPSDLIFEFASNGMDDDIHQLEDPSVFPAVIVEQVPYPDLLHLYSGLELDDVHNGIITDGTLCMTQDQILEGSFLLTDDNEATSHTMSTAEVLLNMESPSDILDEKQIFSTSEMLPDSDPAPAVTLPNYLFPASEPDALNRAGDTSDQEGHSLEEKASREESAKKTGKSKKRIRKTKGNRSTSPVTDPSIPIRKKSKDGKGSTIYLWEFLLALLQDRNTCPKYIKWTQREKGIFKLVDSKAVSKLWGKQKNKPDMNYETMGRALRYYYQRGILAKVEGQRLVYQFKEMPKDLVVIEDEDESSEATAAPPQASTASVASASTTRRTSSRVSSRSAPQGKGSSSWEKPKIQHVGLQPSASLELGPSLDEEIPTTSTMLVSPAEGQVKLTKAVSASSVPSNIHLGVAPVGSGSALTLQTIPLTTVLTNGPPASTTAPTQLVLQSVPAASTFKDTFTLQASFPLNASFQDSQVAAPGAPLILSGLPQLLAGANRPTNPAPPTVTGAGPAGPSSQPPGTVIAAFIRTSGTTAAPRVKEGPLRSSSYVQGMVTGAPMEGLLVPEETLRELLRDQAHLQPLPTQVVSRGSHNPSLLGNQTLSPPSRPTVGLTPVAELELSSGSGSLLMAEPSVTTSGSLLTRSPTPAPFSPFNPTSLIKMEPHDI
Experiment [15] concerns the target T9, ELK4 (Homo sapiens, UniProt P28324-2 1-405).
T9 sequence: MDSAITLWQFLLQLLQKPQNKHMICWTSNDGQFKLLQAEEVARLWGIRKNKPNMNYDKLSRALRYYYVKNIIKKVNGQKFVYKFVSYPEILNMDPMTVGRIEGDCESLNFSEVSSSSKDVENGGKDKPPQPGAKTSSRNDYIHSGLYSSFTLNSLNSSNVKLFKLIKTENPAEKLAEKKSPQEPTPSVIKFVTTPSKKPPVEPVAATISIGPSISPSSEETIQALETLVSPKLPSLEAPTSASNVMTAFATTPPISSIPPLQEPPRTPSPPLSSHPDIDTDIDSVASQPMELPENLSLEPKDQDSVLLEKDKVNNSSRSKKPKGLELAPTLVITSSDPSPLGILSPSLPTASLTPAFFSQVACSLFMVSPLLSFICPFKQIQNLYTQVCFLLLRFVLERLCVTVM
As to conditions: protein: recombinant; tags: N-terminal GST; dsDNA, one strand shown. A digest of the protocol:
as §1

The target of experiment [16] is T10, ETV2 (Homo sapiens, UniProt O00321 1-342).
T10 sequence: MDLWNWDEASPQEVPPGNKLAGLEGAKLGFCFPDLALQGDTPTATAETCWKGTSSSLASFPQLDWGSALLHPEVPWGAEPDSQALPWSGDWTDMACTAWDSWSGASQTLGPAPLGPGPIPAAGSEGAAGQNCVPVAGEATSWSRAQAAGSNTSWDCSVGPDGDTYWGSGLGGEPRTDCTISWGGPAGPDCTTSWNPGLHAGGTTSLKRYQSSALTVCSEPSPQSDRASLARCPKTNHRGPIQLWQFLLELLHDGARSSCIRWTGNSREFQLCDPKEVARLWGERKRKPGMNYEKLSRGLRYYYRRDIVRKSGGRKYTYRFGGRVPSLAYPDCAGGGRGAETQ
As to conditions: protein: recombinant; tags: N-terminal GST; dsDNA, one strand shown. Put shortly:
as §1

Experiment [17] has as its target T11, ELF3 (Homo sapiens, UniProt P78545 1-371).
T11 sequence: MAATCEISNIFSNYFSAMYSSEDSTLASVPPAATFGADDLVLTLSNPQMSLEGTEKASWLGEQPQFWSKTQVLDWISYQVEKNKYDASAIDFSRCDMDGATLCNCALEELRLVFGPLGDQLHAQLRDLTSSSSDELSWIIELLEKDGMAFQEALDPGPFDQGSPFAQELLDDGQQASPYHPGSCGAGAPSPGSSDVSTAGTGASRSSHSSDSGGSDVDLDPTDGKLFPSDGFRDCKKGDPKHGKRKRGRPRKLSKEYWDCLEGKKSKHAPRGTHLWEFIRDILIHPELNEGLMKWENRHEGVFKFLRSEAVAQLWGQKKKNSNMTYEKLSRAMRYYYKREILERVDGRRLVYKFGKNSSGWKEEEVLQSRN
To be noted: protein: recombinant; tags: N-terminal GST; dsDNA, one strand shown. A digest of the protocol: as §1

Experiment [18] concerns the target CRX (Homo sapiens, UniProt O43186 1-299). To be noted: protein: recombinant; tags: N-terminal GST; dsDNA, one strand shown. Put shortly: as §1
For experiment [19], the target named is ETV1 (Homo sapiens, UniProt P50549 1-477). To be noted: protein: recombinant; tags: N-terminal GST; dsDNA, one strand shown. A digest of the protocol: as §1
ETV1, sequence (P50549 whole entry): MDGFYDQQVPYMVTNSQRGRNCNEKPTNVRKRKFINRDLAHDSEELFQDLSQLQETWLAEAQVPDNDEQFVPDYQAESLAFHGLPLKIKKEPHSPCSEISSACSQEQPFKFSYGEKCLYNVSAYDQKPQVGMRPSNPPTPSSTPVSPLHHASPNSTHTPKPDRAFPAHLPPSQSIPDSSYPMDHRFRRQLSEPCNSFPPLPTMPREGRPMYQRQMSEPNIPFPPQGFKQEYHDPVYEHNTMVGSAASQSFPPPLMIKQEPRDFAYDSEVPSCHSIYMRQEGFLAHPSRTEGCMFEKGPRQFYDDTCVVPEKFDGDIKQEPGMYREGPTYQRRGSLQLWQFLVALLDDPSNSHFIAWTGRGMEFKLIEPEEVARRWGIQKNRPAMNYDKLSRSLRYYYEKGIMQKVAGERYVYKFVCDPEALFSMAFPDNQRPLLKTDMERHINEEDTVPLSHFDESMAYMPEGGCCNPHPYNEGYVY

CRX, sequence (O43186 whole entry): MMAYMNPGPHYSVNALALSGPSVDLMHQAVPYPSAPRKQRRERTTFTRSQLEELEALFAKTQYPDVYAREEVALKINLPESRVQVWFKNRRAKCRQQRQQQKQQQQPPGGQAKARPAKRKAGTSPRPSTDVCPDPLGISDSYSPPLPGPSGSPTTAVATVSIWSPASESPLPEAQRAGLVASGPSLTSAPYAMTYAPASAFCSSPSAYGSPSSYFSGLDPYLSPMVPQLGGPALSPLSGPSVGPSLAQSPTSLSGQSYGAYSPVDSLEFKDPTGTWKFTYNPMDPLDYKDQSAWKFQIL
HSF1, sequence (Q00613 whole entry): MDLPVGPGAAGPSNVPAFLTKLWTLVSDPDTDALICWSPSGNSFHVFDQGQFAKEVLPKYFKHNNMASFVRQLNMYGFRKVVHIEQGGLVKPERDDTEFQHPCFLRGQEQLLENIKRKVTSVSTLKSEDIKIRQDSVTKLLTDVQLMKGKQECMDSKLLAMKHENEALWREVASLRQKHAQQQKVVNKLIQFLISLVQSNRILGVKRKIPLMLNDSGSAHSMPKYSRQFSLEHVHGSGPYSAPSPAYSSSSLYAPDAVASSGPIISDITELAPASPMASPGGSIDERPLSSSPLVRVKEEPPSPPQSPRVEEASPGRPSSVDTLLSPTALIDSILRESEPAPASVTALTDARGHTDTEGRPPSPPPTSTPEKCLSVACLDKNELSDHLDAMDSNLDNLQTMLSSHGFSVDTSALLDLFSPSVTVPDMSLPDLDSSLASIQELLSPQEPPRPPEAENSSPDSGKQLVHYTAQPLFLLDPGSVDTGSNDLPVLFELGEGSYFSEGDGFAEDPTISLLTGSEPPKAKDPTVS
ELF1, sequence (P32519 whole entry): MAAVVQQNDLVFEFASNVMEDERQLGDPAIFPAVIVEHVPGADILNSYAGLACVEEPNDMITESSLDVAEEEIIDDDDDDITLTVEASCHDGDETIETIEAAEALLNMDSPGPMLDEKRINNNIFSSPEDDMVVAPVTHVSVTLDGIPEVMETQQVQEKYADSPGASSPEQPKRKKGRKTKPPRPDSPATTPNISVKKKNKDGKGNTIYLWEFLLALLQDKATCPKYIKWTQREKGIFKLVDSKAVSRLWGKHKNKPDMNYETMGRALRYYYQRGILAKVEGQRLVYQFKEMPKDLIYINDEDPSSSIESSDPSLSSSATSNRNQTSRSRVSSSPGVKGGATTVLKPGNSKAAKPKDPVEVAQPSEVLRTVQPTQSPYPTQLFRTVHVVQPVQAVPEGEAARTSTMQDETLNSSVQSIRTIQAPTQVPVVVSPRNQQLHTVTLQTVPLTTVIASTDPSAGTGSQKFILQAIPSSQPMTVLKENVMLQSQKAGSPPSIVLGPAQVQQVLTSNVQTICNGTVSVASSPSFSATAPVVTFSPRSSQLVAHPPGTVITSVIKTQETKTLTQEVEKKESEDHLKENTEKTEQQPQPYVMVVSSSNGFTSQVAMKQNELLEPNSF

With TGGCAA, the binding signal in experiment [1] is 1.23 fold enrichment (6-mer frequency, TF over GST control); in experiment [2], 1.21 fold enrichment (6-mer frequency, TF over GST control); in experiment [3], 1.22 fold enrichment (6-mer frequency, TF over GST control); in experiment [4] it was 1.15 fold enrichment (6-mer frequency, TF over GST control); in experiment [5] it was 1.2 fold enrichment (6-mer frequency, TF over GST control); in experiment [6] it was 1.16 fold enrichment (6-mer frequency, TF over GST control). For the same sequence, the binding signal in experiment [7] was 1.2 fold enrichment (6-mer frequency, TF over GST control); in experiment [8], 1.32 fold enrichment (6-mer frequency, TF over GST control); in experiment [9], 1.11 fold enrichment (6-mer frequency, TF over GST control); in experiment [10], 1.17 fold enrichment (6-mer frequency, TF over GST control); in experiment [11], 1.18 fold enrichment (6-mer frequency, TF over GST control); in [12], 1.18 fold enrichment (6-mer frequency, TF over GST control). Further, the binding signal in experiment [13] is 1.13 fold enrichment (6-mer frequency, TF over GST control); in experiment [14], 1.21 fold enrichment (6-mer frequency, TF over GST control); in experiment [15] it was 1.19 fold enrichment (6-mer frequency, TF over GST control); in experiment [16] it was 1.11 fold enrichment (6-mer frequency, TF over GST control); in [17], 1.03 fold enrichment (6-mer frequency, TF over GST control); in experiment [18], 1.07 fold enrichment (6-mer frequency, TF over GST control). Further, the binding signal in [19] is 1.16 fold enrichment (6-mer frequency, TF over GST control).
